In PubChem BioAssay (EPA / NIEHS) one finds outcome and AC50 data, which are given here for four compounds.

The nature of experiment [1]: ATG_E_Box_CIS: Attagene CIS-FACTORIAL HepG2 Assay for human Enhancer Box (E-box) (AID 2282936). The settings on record: HepG2 E-box cis-reporter transcription, actives raise or lower the signal. The method in brief:
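Multiplexed CIS reporter system in transiently transfected HepG2 cells measures native transcription factor activity. Reporter RNA after 24 h exposure is profiled by RT-PCR-capillary electrophoresis.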

The nature of experiment [2]: ATG_M_61_CIS: Attagene CIS-FACTORIAL HepG2 Assay for M61 Transcription Factor (Internal Marker) (AID 2282937). The settings on record: HepG2 Attagene CIS-FACTORIAL M61 internal marker reporter; actives raise or lower the signal. An outline of the steps:
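Human liver HepG2, transient MRTU transfection (cis promoter elements), 24 h compound. Total RNA → oligo(dT) RT → PCR → FAM label → HpaI → CE. Internal background marker; bidirectional fitting, DMSO = baseline.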

Experiment [3] is described as follows: ATG_EGR_CIS: Attagene CIS-FACTORIAL HepG2 Assay for human Early Growth Response 1 (EGR1) (AID 2282938). To be noted: HepG2 Attagene CIS-FACTORIAL EGR reporter mRNA; actives raise or lower the signal. The method in brief:
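Transient transfection of human HepG2 with multiple cis-regulated reporter units, chemical exposure 24 h, total RNA isolated. Reverse transcription, PCR, fluorescent labelling and capillary electrophoresis quantify reporter transcripts; activity fitted bidirectionally against DMSO.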

Experiment [4] can be described thus: ATG_M_19_CIS: Attagene CIS-FACTORIAL HepG2 Assay for M19 Transcription Factor (Internal Marker) (AID 2282939). To be noted: HepG2 Attagene CIS-FACTORIAL M19 internal marker reporter; actives raise or lower the signal. The method in brief: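 Following a 24 h exposure, RNA from transfected HepG2 cells was reverse-transcribed, PCR-amplified with reporter-specific primers, end-labelled with 6-FAM and HpaI-digested before capillary separation. Values represent gain or loss versus DMSO.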

Experiment [5] in a line: ATG_ERE_CIS: Attagene CIS-FACTORIAL HepG2 Assay for Estrogen Response Element (ERE) (AID 2282940). The settings on record: HepG2 ERE cis-reporter, Attagene RNA transcript; actives raise or lower the signal. The method in brief:
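HepG2, transient cis-reporter units, 24 h exposure. RNA isolated, oligo(dT) RT, reporter-specific PCR, FAM extension, HpaI cut, CE detection. Gain/loss-of-signal vs DMSO.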

The nature of experiment [6]: ATG_Ets_CIS: Attagene CIS-FACTORIAL HepG2 Assay for human Erythroblast Transformation Specific (ETS) (AID 2282941). To be noted: HepG2 ETS cis-reporter transcription, actives raise or lower the signal. The method in brief:
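After transient cis-reporter transfection, HepG2 cells receive test chemical for 24 h. Reporter mRNA levels, measured by RT-PCR and capillary electrophoresis fluorescence, are analysed bidirectionally relative to the DMSO baseline.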

Experiment [7] concerns the target Hepatocyte nuclear factor 3-beta (Homo sapiens) (UniProt Q9Y261). The experiment can be described thus: ATG_FoxA2_CIS: Attagene CIS-FACTORIAL HepG2 Assay for human Forkhead box A2 (FOXA2) (AID 2282942). To be noted: HepG2 cis-reporter transcription factor activity, 24 h; actives raise or lower the signal. The method in brief:
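Transient MRTU transfection of HepG2 liver cells; 24 h treatment; total RNA → oligo(dT) RT → PCR → FAM primer extension → HpaI cut → CE. Bidirectional fit vs DMSO.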

The nature of experiment [8]: ATG_FoxO_CIS: Attagene CIS-FACTORIAL HepG2 Assay for human Forkhead box O (FoxO) (AID 2282943). The settings on record: HepG2 Attagene cis-reporter, FoxO element, mRNA; actives raise or lower the signal. An outline of the steps:
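Values reflect reporter mRNA induction or loss in HepG2 cells 24 h post-dosing, fitted bidirectionally with DMSO as negative control and baseline. Detection used RT-PCR and fluorescence capillary electrophoresis.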

Experiment [9] is described as follows: ATG_GATA_CIS: Attagene CIS-FACTORIAL HepG2 Assay for human GATA Binding Protein (AID 2282944). The settings on record: HepG2 GATA cis-element reporter, Attagene multiplex mRNA; actives raise or lower the signal. The method in brief: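 DMSO serves as negative control and baseline for bidirectional fitting of reporter mRNA changes. HepG2 cells bearing transiently transfected cis-promoter reporters were exposed 24 h; transcripts detected via RT-PCR and capillary electrophoresis.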

Experiment [10] in a line: ATG_GLI_CIS: Attagene CIS-FACTORIAL HepG2 Assay for human Zinc Finger Protein GLI1 (AID 2282945). The settings on record: HepG2, Attagene cis-factorial reporter mRNA, GLI element; actives raise or lower the signal. An outline of the steps: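 HepG2 cells transiently transfected with cis-promoter multiplexed reporter units report endogenous transcription factor activity. After 24 h chemical exposure, reporter mRNA was quantified by RT-PCR, 6-FAM labelling, HpaI digestion and capillary electrophoresis, with bidirectional fitting against DMSO.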

Experiment [11] in a line: ATG_ISRE_CIS: Attagene CIS-FACTORIAL HepG2 Assay for human Interferon Regulatory Factor 1 (IRF1) binding to an Interferon-Stimulated Response Element (ISRE) (AID 2282948). The settings on record: HepG2 ISRE cis-reporter (Attagene), mRNA transcription readout; actives raise or lower the signal. The method in brief:
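Quantitation relies on labelled RT-PCR fragments separated by capillary electrophoresis. Human HepG2 cells bearing cis-promoter reporter constructs were treated 24 h; DMSO served as baseline for bidirectional fitting.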

A short description of experiment [12]: ATG_M_32_CIS: Attagene CIS-FACTORIAL HepG2 Assay for M32 Transcription Factor (Internal Marker) (AID 2282949).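 Further: background control marker of the multiplexed CIS panel rather than a real target.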 The settings on record: HepG2 Attagene cis-factorial M32 reporter, mRNA; actives raise or lower the signal. An outline of the steps: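 Fluorescent capillary electrophoresis peaks of HpaI-digested, FAM-labelled RT-PCR reporter products give the signal. Source: transiently transfected human liver HepG2 cells, 24 h after chemical dosing; bidirectional fitting against DMSO.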

Experiment [13] can be described thus: ATG_M_06_CIS: Attagene CIS-FACTORIAL HepG2 Assay for M06 Transcription Factor (Internal Marker) (AID 2282950). To be noted: HepG2 Attagene CIS-FACTORIAL M06 internal marker reporter; actives raise or lower the signal. An outline of the steps:
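Fluorescence-labelled RT-PCR products from cis-promoter reporter units, cut with HpaI and resolved by capillary electrophoresis, give the signal. Cells are human HepG2, dosed for 24 h. Serves as background control, fitted relative to DMSO.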

Experiment [14] concerns the target Hypoxia-inducible factor 1-alpha (Homo sapiens) (UniProt Q16665). Briefly: ATG_HIF1a_CIS: Attagene CIS-FACTORIAL HepG2 Assay for human Hypoxia Inducible Factor 1 (HIF1A) (AID 2282951). The settings on record: HepG2 Attagene cis-factorial HIF1a reporter transcription; actives raise or lower the signal. An outline of the steps:
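Transient MRTU transfection of human HepG2 liver cells, 24 h compound treatment, then total RNA isolation, oligo(dT) reverse transcription, PCR amplification, fluorescent labelling and capillary electrophoresis of reporter fragments. Gain or loss relative to DMSO.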

Experiment [15] concerns the target Hepatocyte nuclear factor 6 (Homo sapiens) (UniProt Q9UBC0). Briefly: ATG_HNF6_CIS: Attagene CIS-FACTORIAL HepG2 Assay for human Hepatocyte Nuclear Factor 6 (HNF6) (AID 2282952). To be noted: HepG2 Attagene cis-factorial HNF6 reporter transcription; actives raise or lower the signal. The method in brief: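 HepG2, transient MRTU transfection (cis promoters); 24 h chemical exposure; total RNA → oligo(dT) RT → PCR → 6-FAM labelling → HpaI cut → CE; bidirectional fit vs DMSO.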

The target of experiment [16] is Heat shock factor protein 1 (Homo sapiens) (UniProt Q00613). The experiment can be described thus: ATG_HSE_CIS: Attagene CIS-FACTORIAL HepG2 Assay for human Heat Shock Transcription Factor 1 (HSE) (AID 2282953). The settings on record: HepG2 HSE cis-reporter, Attagene RNA transcription; actives raise or lower the signal. An outline of the steps:
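After a 24 h incubation with test chemical, transfected HepG2 cells were harvested for RNA; reporter transcripts were measured by RT-PCR and capillary electrophoresis. Values reflect gain or loss of signal relative to DMSO.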

The nature of experiment [17]: ATG_MRE_CIS: Attagene CIS-FACTORIAL HepG2 Assay for human Metal Responsive Element (MRE) (AID 2282954). To be noted: HepG2 MRE cis-reporter transcription, Attagene multiplex; actives raise or lower the signal. The method in brief: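 Step one: transfect HepG2 with cis-regulated reporter units. Step two: dose 24 h. Step three: isolate RNA, RT-PCR, 6-FAM label, HpaI digest, capillary electrophoresis. Fit bidirectionally to DMSO.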

Experiment [18] is described as follows: ATG_PBREM_CIS: Attagene CIS-FACTORIAL HepG2 Assay for human Phenobarbital-responsive Enhancer Module (PBREM) (AID 2282955). To be noted: HepG2 PBREM cis-reporter, Attagene multiplexed transcription; actives raise or lower the signal. An outline of the steps:
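Endogenous transcription factors in human liver HepG2 cells drive a PBREM cis-element reporter, whose transcript level after 24 h treatment is quantified by RT-PCR with capillary electrophoresis; activity fitted in both directions against DMSO.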

Experiment [19] in a line: ATG_GRE_CIS: Attagene CIS-FACTORIAL HepG2 Assay for human Glucocorticoid Response Elements (GRE) (AID 2282947). To be noted: HepG2 GRE cis-reporter, Attagene multiplex mRNA; actives raise or lower the signal. The method in brief:
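Following 24 h chemical exposure of transiently transfected HepG2 cells, total RNA was reverse-transcribed and reporter cDNA amplified, fluorescently labelled and sized by capillary electrophoresis. Signal gain or loss was fitted relative to DMSO vehicle.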

SMILES strings stand for the structures. The source made the active and inactive calls. How the source made its calls: active means hit-call score of the fitted dose curve at least 0.9, where 1 is the maximum; inactive means score below 0.9.

Sequence of Hepatocyte nuclear factor 3-beta (Homo sapiens) (Q9Y261 whole entry, looked up): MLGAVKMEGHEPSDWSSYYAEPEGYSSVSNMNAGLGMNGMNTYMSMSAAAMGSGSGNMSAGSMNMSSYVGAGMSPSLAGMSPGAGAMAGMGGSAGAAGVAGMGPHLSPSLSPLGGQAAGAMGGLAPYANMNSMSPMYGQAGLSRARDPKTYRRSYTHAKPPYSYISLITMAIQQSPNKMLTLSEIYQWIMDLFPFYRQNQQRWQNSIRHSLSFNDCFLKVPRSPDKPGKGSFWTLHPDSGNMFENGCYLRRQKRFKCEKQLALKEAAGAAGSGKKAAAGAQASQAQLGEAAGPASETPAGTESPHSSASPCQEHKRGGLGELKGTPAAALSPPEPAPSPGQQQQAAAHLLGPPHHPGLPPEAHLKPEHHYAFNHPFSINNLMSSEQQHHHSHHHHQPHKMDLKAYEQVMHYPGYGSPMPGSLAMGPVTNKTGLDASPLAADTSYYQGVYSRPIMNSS
Sequence of Heat shock factor protein 1 (Homo sapiens) (Q00613 whole entry, looked up): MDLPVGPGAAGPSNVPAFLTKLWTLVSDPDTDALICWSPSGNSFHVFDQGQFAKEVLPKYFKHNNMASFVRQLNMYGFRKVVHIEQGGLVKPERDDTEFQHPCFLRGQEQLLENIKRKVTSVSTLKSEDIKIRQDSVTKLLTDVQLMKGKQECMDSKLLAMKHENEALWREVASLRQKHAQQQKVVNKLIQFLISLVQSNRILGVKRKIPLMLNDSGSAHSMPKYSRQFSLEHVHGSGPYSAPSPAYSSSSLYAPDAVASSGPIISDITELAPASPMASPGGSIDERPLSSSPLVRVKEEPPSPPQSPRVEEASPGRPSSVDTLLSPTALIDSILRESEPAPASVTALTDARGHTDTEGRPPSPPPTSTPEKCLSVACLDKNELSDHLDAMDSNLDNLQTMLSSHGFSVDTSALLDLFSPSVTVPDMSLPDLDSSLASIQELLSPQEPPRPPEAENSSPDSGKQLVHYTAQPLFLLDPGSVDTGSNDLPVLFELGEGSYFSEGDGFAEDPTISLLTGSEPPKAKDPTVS
Sequence of Hepatocyte nuclear factor 6 (Homo sapiens) (Q9UBC0 whole entry, looked up): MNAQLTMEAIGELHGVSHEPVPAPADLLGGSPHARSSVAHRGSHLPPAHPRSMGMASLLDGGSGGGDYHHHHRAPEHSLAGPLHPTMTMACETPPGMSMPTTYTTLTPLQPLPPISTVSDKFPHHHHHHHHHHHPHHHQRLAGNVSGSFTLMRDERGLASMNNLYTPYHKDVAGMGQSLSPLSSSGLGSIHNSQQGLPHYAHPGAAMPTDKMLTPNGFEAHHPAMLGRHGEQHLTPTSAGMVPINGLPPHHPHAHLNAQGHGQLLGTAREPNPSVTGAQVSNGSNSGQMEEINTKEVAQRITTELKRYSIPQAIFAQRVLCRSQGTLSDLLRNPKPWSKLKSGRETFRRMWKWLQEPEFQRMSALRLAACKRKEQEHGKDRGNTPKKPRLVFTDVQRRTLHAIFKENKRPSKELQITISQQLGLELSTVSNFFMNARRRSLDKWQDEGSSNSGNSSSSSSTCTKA
Sequence of Hypoxia-inducible factor 1-alpha (Homo sapiens) (Q16665 whole entry, looked up, the tested form may be a part): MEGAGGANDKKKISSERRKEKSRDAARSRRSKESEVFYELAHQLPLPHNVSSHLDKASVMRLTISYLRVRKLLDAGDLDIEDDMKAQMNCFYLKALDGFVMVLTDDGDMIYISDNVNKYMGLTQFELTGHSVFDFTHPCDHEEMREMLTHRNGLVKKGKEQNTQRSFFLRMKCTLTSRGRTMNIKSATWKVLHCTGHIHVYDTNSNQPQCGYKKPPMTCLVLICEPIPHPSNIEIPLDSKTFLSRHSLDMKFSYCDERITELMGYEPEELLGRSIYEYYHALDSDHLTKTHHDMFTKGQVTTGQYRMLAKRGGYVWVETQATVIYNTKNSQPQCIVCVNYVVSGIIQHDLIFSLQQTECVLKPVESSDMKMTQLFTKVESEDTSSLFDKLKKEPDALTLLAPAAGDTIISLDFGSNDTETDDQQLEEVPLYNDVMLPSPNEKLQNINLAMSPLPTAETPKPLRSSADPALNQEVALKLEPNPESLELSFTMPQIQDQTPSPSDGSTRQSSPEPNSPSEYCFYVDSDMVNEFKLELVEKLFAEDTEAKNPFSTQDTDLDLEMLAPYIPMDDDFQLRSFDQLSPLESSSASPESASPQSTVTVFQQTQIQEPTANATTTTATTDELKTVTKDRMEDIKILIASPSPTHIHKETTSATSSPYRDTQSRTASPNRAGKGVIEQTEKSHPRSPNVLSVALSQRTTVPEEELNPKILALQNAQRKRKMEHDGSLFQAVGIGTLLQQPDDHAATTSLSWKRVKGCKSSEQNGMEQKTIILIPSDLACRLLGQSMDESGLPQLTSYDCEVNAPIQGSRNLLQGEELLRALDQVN

Regarding `CC/C=C\CCOC(=O)CCCCC`, the result in experiment [1], in experiment [2], in [3], in experiment [4], in [5] and in experiment [6] was inactive. Further, the call in experiment [7], in [8], in experiment [9], in [10], in experiment [11] and in experiment [12] was inactive. Besides, the outcome in experiment [13], in experiment [14], in [15], in [16], in experiment [17] and in experiment [18] was inactive.

For the compound `O=c1[nH]nc(-c2ccc([N+](=O)[O-])o2)o1`, the result in experiment [1], in [2], in experiment [3], in experiment [4], in experiment [5] and in experiment [6] was inactive. Further, the outcome in [7], in [8], in [9], in experiment [19], in experiment [11] and in experiment [12] was inactive. The result in [13], in experiment [14], in [15], in experiment [16], in experiment [17] and in experiment [18] was inactive.

With `C=C(C)C(=O)OCCOc1ccccc1`, the outcome in experiment [1], in experiment [2], in experiment [3], in [4], in experiment [5] and in experiment [6] was inactive. In addition, the compound was classed as inactive in [7], in [8], in experiment [9], in experiment [10], in experiment [19] and in experiment [11]. The result in experiment [13], in [14], in experiment [15], in experiment [16], in [17] and in experiment [18] was inactive.

With `COc1ccc(C(Cl)=C(c2ccc(OC)cc2)c2ccc(OC)cc2)cc1`, the AC50 in experiment [1] was 21.8 µM (active). In addition, the call in experiment [2], in experiment [3], in experiment [4], in [5], in experiment [6] and in experiment [7] was inactive. The result in experiment [8], in experiment [9], in [10], in experiment [19], in experiment [11] and in experiment [13] was inactive. In addition, the result in experiment [14], in experiment [15], in experiment [17] and in [18] was inactive.

For orientation: AC50 means the midpoint of the concentration-response curve, whichever way the signal moves.
